# Legend:
# Conditions in all cases: concentration: 1 μM,replicates: in singlicate; n = 1
# PCTK2 = system: T1, PCTK2
# T1 construct: gene CDK17
# PCTK3 = system: T2, PCTK3
# T2 construct: gene CDK18
# PDGFRA = system: PDGFRA
# PDGFRB = system: PDGFRB
# PDPK1 = system: PDPK1
# PFTAIRE2 = system: PFTAIRE2
# PFTK1 = system: T3, PFTK1
# T3 construct: gene CDK14
# PHKG1 = system: PHKG1
# PHKG2 = system: PHKG2
# PIK3C2B = system: PIK3C2B
# 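Further: KINOMEscan kinase panel screen.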
SMILES,%Inh (PCTK2) [%],%Inh (PCTK3) [%],%Inh (PDGFRA) [%],%Inh (PDGFRB) [%],%Inh (PDPK1) [%],%Inh (PFTAIRE2) [%],%Inh (PFTK1) [%],%Inh (PHKG1) [%],%Inh (PHKG2) [%],%Inh (PIK3C2B) [%]
Cn1ccc2ncnc(Oc3ccc(NC(=O)Nc4cccc(C(F)(F)F)c4)c(F)c3)c21,17,1,99.1,100,17,0,0,18,0,0
O=C(Nc1ccccc1)c1cccc(Oc2ccc3nccn3n2)c1,0,38,66,99.3,0,0,38,15,0,0
O=C(Nc1cccc(C(F)(F)F)c1)c1cccc(Oc2ccc3nccn3n2)c1,0,0,98.5,99.9,13,0,0,33,0,99.3
Cl.c1ccc(Oc2ccc(Nc3ccnc4cc(-c5ccc(CN6CCNCC6)o5)ccc34)cc2)nc1 [GW567142],0,2,78,98.5,0,25,11,0,0,0
CC(C)c1nc(-c2cccc(NS(=O)(=O)c3ccccc3)c2)c(-c2ccnc(Nc3ccc4c(c3)CN(C)CC4)n2)s1 [GSK1649598],100,100,91.2,100,0,85,78,0,45,20
COC(=O)c1cccc(NC(=O)NC2CCN(c3ccnc(NCc4ccc(F)cc4)n3)CC2)c1 [GSK1379860],0,33,14,7,5,0,7,0,0,0
FC(F)(F)c1cc(Br)cc(Nc2nccc(-c3cnn4ncccc34)n2)c1 [GW810578],21,31,64,98.4,5,0,14,16,0,0
Cc1ccc(C(=O)Nc2ccc(Oc3ccc4nc(NC(=O)C5CC5)cn4c3)c(F)c2)c(=O)n1-c1ccccc1,2,0,98.2,96.5,0,9,0,26,0,0
CN1CCN(CCCNc2nccc(-c3c(-c4ccc(F)cc4)nn4cc(C(N)=O)ccc34)n2)CC1 [GW622475],20,12,0,63,0,33,11,14,26,8
C[C@@H](Oc1cc(-n2cnc3ccc(-c4ccncc4)cc32)sc1C(N)=O)c1ccccc1Cl [GSK483724],0,47,8,54,0,22,26,9,0,88
CN1CCN(CCNc2nc3cc(Oc4ccc(NC(=O)Nc5cc(C(F)(F)F)ccc5F)cc4)ccc3[nH]2)CC1.Cl.Cl [GW768504],0,0,84,99.6,0,37,18,0,0,14
Nc1nccc(-c2ccc3c(N)n[nH]c3c2)n1 [GSK1034945],0,10,0,17,34,15,10,5,13,0
Cc1ccn2nc(-c3ccc(F)cc3)c(-c3ccncc3)c2c1.Cl [GW457859],18,7,0,33,0,7,24,0,11,0
COc1cc2ncn(-c3cc(OCC4CCCCC4)c(C(N)=O)s3)c2cc1OC [GSK204559],0,21,2,66,17,34,24,4,18,0
C[C@@H](Oc1cc(-n2cnc3cc(-c4cnn(C)c4)ccc32)sc1C(N)=O)c1ccccc1Cl [GSK580432],0,19,84,99.8,75,7,7,0,47,0
CCOC(=O)N1CCC(n2cnc(-c3ccc(F)cc3)c2-c2ccnc(N)n2)CC1 [SB-219952],9,32,14,23,7,25,17,0,0,56
O=C(Nc1n[nH]c2cc(-c3ccco3)ccc12)C1CC1 [SB-737447],31,28,30,59,0,0,1,0,3,6

SMILES,%Inh (PCTK2) [%],%Inh (PCTK3) [%],%Inh (PDGFRA) [%],%Inh (PDGFRB) [%],%Inh (PDPK1) [%],%Inh (PFTAIRE2) [%],%Inh (PFTK1) [%],%Inh (PHKG1) [%],%Inh (PHKG2) [%],%Inh (PIK3C2B) [%]
CSc1nccc(-c2c(-c3ccc(F)cc3)ncn2CCCN2CCOCC2)n1.Cl [SB-217146],0,0,0,12,10,0,0,11,0,0
Cc1ccc(CC(=O)N2CCc3cc(-c4cn(C)c5ncnc(N)c45)ccc32)cc1 [GSK2634758],0,0,39,96.4,57,9,17,0,0,40
Cl.Cl.NC[C@H](CC1CCCCC1)NC(=O)c1ccc(-c2ccnc3[nH]ccc23)s1 [GSK1581428],0,0,80,97.3,18,32,31,36,13,0
COc1cc(Nc2nccc(N3CCC(NC(=O)c4cccc(C#N)c4)C3)n2)cc(OC)c1OC (stereo not drawn) [GSK1379751],0,0,0,70,0,0,3,0,0,0
COc1cc2nccc(Nc3ccc(Oc4ccccc4)cc3)c2cc1OC.Cl [GI261656],0,0,77,92,0,5,9,0,6,0
O=c1[nH]cc(-c2ccc(O)cc2)c2sc(-c3ccncc3)cc12 [GSK1033723],12,17,0,18,0,11,18,7,22,0
CS(=O)(=O)Nc1ccc(-c2ccnc3[nH]ccc23)cc1 [GSK993273],0,0,1,61,0,16,16,2,13,0
CN(c1cccc(CNc2nc(Nc3ccc4c(c3)CC(=O)N4)ncc2C(F)(F)F)c1)S(C)(=O)=O,2,4,34,72,65,10,17,40,18,0
N#Cc1cccc(C(=O)NC2CCN(c3ccnc(Nc4ccc(F)cc4)n3)C2)c1 (stereo not drawn) [GSK1379708],0,0,0,23,13,2,11,0,0,0
CNC(=O)c1ccccc1Nc1nc(Nc2cccc(CS(C)(=O)=O)c2)ncc1C.O=CO [GSK1520489],0,18,94,99.9,49,0,16,63,49,0
Cn1ccc2ncnc(Oc3ccc(NC(=O)Nc4ccnc(C(F)(F)F)c4)c(Cl)c3)c21,0,0,97,100,0,5,0,24,8,0
C[C@@H]1CCN(C(=O)N2CCCC2)C[C@@H]1N(C)c1ncnc2[nH]ccc12,0,0,21,19,0,0,0,0,5,0
O=C(NOCC1CC1)c1cc(Br)c(F)c(F)c1Nc1ccc(I)cc1Cl,0,0,0,13,9,0,0,0,0,0
CCN1CCN(CCCC(=O)Nc2n[nH]c3nc(-c4ccc(O)cc4)c(Br)cc23)CC1 [SB-731579],40,41,39,99.4,0,11,31,0,2,0
COc1cccc(C2=C(Nc3cccc(Cl)c3)C(=O)NC2=O)c1 [SB-341556],0,6,0,17,0,8,0,0,0,0
Cn1ccc2ncnc(Oc3ccc(NC(=O)Nc4cccc(C(F)(F)F)c4)c(Cl)c3)c21,0,8,98.6,100,0,3,10,0,3,0

# — PMC5540273 (PLoS ONE, 2017)
